Data from PubChem BioAssay (Tox21).
Inconclusive results are not listed. Calls of active or inactive are those of the source. Unless noted, the call rests on the fitted dose curve; in most records, active means well fitted curve in the direction sought with a large enough effect in the repeat runs; inconclusive means weak or mixed curves; inactive means no such curve, though single readings can be large; an effect the other way counts as inactive or inconclusive.

Legend:
[1] = qHTS assay to identify small molecule antagonists of the sonic hedgehog signaling (Shh) pathway (AID 1259369; calls by dose curve; further: nearly all actives have a fitted effect of over 45% in size)
How it was run: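 Conditioned medium drives Shh signalling in 3T3Gli1-Luc cells; compounds in DMSO co-applied, 24hr at 37 C, then luciferase luminescence.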

[2] = qHTS assay to identify small molecule agonists of the androgen receptor (AR) signaling pathway in the presence of an antagonist - cell viability counter screen (AID 1259379);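 further: MDA-kb2 human breast cancer cells carrying an MMTV luciferase reporter; series mostly up to about 92 µM; nearly all actives have a fitted effect of over 25% in size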
How it was run: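 A CellTiter-Fluor read-out measured viability of MDA-kb2 reporter cells (MMTV promoter with AR and GR response elements). Treatment: nilutamide 3.0uM final with compounds at 15 concentrations, 16 hr, 37C, 0% CO2.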

[3] = qHTS assay to identify small molecule agonists of the estrogen receptor beta (ER-beta) signaling pathway - cell viability counter screen (AID 1259380); further: nearly all actives have a fitted effect of over 30% in size
How it was run: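 Cells used were ER-beta-UAS-bla HEK293T in medium with 2% charcoal-stripped FBS. They were treated for 16 hr at 37C. Viability came from CellTiter-Glo luminescence.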

[4] = qHTS assay to identify small molecule antagonists of the estrogen receptor beta (ER-beta) signaling pathway - cell viability counter screen (AID 1259382); further: series mostly up to about 92 µM; nearly all actives have a fitted effect of over 55% in size
How it was run: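 Agonist-stimulated (1nM E2) ER-beta-UAS-bla HEK293T cells are incubated with library compounds for 16 hr at 37C. Cell viability is then assessed in the reporter-assay wells by adding CellTiter-Glo and reading luminescence after 30 min.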

[5] = qHTS assay to identify small molecule agonists of the estrogen receptor alpha (ER-alpha) signaling pathway in the presence of an antagonist - cell viability counter screen (AID 1259386);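 further: series mostly up to about 92 µM; cells exposed to compounds for 22 h at 37 °C before the viability read; nearly all actives have a fitted effect of over 30% in size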
How it was run: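 ICI-182,780 at 10.0nM final accompanies the compound titration (15 concentrations, 22hr, 37C) on VM7Luc4E2 cells. The CellTiter-Fluor fluorescence readout runs in the same wells as the luciferase assay.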

[6] = target: Progesterone receptor (Homo sapiens) (UniProt P06401); test: qHTS assay to identify small molecule agonists of the progesterone receptor (PR) signaling pathway (AID 1346784; calls by dose curve; further: nearly all actives have a fitted effect of over 30% in size)
How it was run: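 Agonist qHTS: compounds pinned onto 3,000 PR-UAS-bla HEK 293T cells per well in charcoal-stripped serum medium, 16hr at 37C, then beta-lactamase activity measured by LiveBLAzer FRET fluorescence after 2 hours at room temperature.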

[7] = target: Progesterone receptor (Homo sapiens) (UniProt P06401); test: qHTS assay to identify small molecule antagonists of the progesterone receptor (PR) signaling pathway (AID 1346795; active means well fitted inhibition curve with a large enough effect in the signal ratio in the repeat runs, not every such curve was filed as active; the % refers to the signal ratio)
How it was run: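 Antagonist mode with agonist R5020 at 1 nM final and 16 hr incubation at 37C. Reporter was beta-lactamase driven by UAS in HEK293T (PR-UAS-bla), 2% charcoal-stripped serum; signal from LiveBLAzer FRET substrate, 2 hr at room temperature.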

[8] = qHTS assay to identify small molecule antagonists of the progesterone receptor (PR) signaling pathway - cell viability counter screen (AID 1346798); further: series mostly up to about 92 µM; nearly all actives have a fitted effect of over 50% in size
How it was run: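 Cytotoxicity read as CellTiter-Glo luminescence (30 min, room temperature) in the same wells as the beta-lactamase readout. HEK293T PR-UAS-bla cells in charcoal-stripped 2% FBS received compound and R5020, then 16 h at 37C, 5% CO2.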

[9] = qHTS assay to identify small molecule agonists of the progesterone receptor (PR) signaling pathway - cell viability counter screen (AID 1346799; calls by dose curve; further: nearly all actives have a fitted effect of over 45% in size)
How it was run: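 Cytotoxicity measured by CellTiter-Glo luminescence (30 min, RT) in the same wells as the PR beta-lactamase agonist read. Those HEK293T cells had 16 h compound treatment at 37 C in 2% charcoal-stripped FBS medium.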

[10] = qHTS assay to identify small molecule antagonists of the TGF-beta/Smad signaling pathway - cell viability counter screen (AID 1346824); further: nearly all actives have a fitted effect of over 50% in size
How it was run: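 SBE-bla HEK 293T cells were plated overnight at 37 C, then given compounds in DMSO plus TGF-beta1 (added as 0.25 ng/mL solution) for 5 hr. After the bla read, CellTiter-Glo was added to the same wells and luminescence read after 30 min at room temperature.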

[11] = qHTS assay to identify small molecule agonists of the TGF-beta/Smad signaling pathway - cell viability counter screen (AID 1346829); further: top concentration of the series differs between compounds; nearly all actives have a fitted effect of over 45% in size
How it was run: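 HEK 293T SBE-bla line, 5 hr compound exposure at 37 C, multiplexed CellTiter-Glo viability read by luminescence.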

[12] = qHTS assay to identify small molecule agonists of the TGF-beta/Smad signaling pathway (AID 1346859; active means well fitted activation curve with a large enough effect in the signal ratio in the repeat runs, not every such curve was filed as active; the % refers to the signal ratio; further: series mostly up to about 77 µM)
How it was run: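 Fluorescence (ex 405 nm; em 460 and 530 nm) was read 2 h after LiveBLAzer FRET substrate at RT. The preceding compound treatment of overnight-plated SBE-bla HEK293T cells lasted 5 h at 37 C.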

[13] = target: Thyrotropin-releasing hormone receptor (Homo sapiens) (UniProt P34981); test: qHTS assay to identify small molecule antagonists of the thyrotropin-releasing hormone receptor (TRHR) signaling pathway (AID 1346877; active means well fitted inhibition curve with a large enough effect in the repeat runs, not every such curve was filed as active; further: series mostly up to about 51 µM)
How it was run: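 Screening used HEK293 cells engineered with TRHR, with a brief 5 min room-temperature compound exposure preceding addition of TRH to 1 nM. The read-out was kinetic calcium-dye fluorescence, concentration-response from 15 doses in triplicate.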

[14] = target: Thyrotropin-releasing hormone receptor (Homo sapiens) (UniProt P34981); test: qHTS assay to identify small molecule agonists of the thyrotropin-releasing hormone receptor (TRHR) signaling pathway (AID 1346891; calls by dose curve; further: series mostly up to about 58 µM)
How it was run: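 Agonist-mode intracellular calcium readout: kinetic fluorescence over 3 min at 1 s intervals after compound addition to TRHR-HEK293 cells (18 h seeded, 2 h dye-loaded at 37 C). Fifteen concentrations, triplicates.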

[15] = target: Estrogen receptor (Homo sapiens) (UniProt P03372); test: qHTS assay to identify small molecule agonists of the estrogen receptor alpha (ER-alpha) signaling pathway in the presence of an antagonist (AID 1259383; calls by dose curve; further: top concentration of the series differs between compounds; nearly all actives have a fitted effect of over 15% in size)
How it was run: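 Using VM7Luc4E2 cells seeded 24hr before treatment, antagonist ICI-182,780 (10.0nM final) was added, followed by compounds at 15 concentrations. Plates incubated 22hr; ONE-Glo luminescence quantified reporter activity.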

[16] = qHTS assay to identify small molecule agonists or antagonists of the thyroid stimulating hormone receptor (TSHR) signaling pathway - wild type cell line counter screen (AID 1259384; calls by dose curve)
How it was run: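 Wild-type HEK293 cells were plated 18 h at 37 C/5% CO2, pin-dosed with compound plus Ro20-1724 medium, held 30 min at room temperature, then given cAMP-d2 and anti-cAMP-cryptate; fluorescence was read after 1 h. Fifteen concentrations, triplicate.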

[17] = target: Thyrotropin receptor (Homo sapiens) (UniProt P16473); test: qHTS assay to identify small molecule antagonists of the thyroid stimulating hormone receptor (TSHR) signaling pathway (AID 1259385; calls by dose curve; further: nearly all actives have a fitted effect of over 20% in size)
How it was run: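 TSHR-HEK293 cells were plated and held 18 h at 37C/5% CO2, then given compound plus Ro20-1724 and stimulated with TSH at 1.5 ng/mL final. After 30 min at room temperature, cAMP was detected with cAMP-d2/anti-cAMP-cryptate (1 h) by fluorescence.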

[18] = target: Estrogen receptor beta (Homo sapiens) (UniProt Q92731); test: qHTS assay to identify small molecule antagonists of the estrogen receptor beta (ER-beta) signaling pathway (AID 1259378; active means well fitted inhibition curve with a large enough effect in the signal ratio in the repeat runs, not every such curve was filed as active; the % refers to the signal ratio)
How it was run: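 ER-beta-UAS-bla HEK293T (GripTite) cells in 2% charcoal-stripped FBS medium were preincubated 6 hr at 37C, dosed with compound, then stimulated with 1 nM E2 (final) for 16 hr; beta-lactamase reporter read by B/G FRET fluorescence after 2 hr substrate loading.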

[19] = target: Androgen receptor (Homo sapiens) (UniProt P10275); test: qHTS assay to identify small molecule agonists of the androgen receptor (AR) signaling pathway in the presence of an antagonist (AID 1259381; calls by dose curve; further: nearly all actives have a fitted effect of over 15% in size)
How it was run: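 Using human MDA-kb2 cells with an MMTV promoter–luciferase construct (AR and GR response elements), agonist activity is scored under 3.0uM nilutamide (final) co-treatment; 16hr incubation, 37C, luminescence readout via ONE-Glo.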

[20] = target: Estrogen receptor beta (Homo sapiens) (UniProt Q92731); test: qHTS assay to identify small molecule agonists of the estrogen receptor beta (ER-beta) signaling pathway (AID 1259377; active means well fitted activation curve with a large enough effect in the signal ratio in the repeat runs, not every such curve was filed as active; the % refers to the signal ratio)
How it was run: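 Ratiometric beta-lactamase FRET read-out came after 2 h substrate loading at room temperature. It followed 16 h compound treatment at 37C of GripTite HEK293T cells carrying a UAS-bla reporter, plated in 2% charcoal-stripped FBS medium.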
On the % scale 0 is the no-effect control and ±100 the full control effect.

Chain of Estrogen receptor beta (Homo sapiens) (Q92731 whole entry, looked up): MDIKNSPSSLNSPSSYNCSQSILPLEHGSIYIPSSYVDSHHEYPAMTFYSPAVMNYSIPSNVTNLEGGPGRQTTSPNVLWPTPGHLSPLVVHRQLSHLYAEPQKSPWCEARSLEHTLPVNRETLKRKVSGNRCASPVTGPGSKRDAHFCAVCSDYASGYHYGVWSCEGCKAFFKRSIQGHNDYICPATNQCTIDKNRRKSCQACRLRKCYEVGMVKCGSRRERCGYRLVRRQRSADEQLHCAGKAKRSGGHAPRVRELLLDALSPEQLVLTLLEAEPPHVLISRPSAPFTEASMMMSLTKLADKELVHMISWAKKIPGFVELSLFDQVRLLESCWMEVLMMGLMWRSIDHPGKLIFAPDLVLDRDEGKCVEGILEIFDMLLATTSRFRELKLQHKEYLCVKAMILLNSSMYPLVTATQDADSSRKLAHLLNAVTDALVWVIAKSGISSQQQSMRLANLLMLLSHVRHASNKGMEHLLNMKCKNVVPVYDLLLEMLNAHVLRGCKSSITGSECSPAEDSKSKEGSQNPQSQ
Chain of Estrogen receptor (Homo sapiens) (P03372 whole entry, looked up): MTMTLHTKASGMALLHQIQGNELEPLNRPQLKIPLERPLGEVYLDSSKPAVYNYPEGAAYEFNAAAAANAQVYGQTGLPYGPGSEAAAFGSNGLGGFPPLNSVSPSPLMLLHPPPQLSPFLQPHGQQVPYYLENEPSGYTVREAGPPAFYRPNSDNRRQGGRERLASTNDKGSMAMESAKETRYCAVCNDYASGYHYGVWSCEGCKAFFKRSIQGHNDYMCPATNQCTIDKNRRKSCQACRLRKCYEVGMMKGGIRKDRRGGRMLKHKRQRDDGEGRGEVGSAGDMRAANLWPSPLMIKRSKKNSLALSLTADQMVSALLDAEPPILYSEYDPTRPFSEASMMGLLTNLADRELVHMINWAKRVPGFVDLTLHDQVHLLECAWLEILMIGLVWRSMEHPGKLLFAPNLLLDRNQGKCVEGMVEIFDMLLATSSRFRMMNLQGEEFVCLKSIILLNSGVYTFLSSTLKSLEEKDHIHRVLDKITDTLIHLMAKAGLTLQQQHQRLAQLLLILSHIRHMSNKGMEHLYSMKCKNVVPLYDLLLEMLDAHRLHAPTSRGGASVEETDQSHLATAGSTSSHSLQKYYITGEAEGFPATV
Chain of Thyrotropin-releasing hormone receptor (Homo sapiens) (P34981 whole entry, looked up): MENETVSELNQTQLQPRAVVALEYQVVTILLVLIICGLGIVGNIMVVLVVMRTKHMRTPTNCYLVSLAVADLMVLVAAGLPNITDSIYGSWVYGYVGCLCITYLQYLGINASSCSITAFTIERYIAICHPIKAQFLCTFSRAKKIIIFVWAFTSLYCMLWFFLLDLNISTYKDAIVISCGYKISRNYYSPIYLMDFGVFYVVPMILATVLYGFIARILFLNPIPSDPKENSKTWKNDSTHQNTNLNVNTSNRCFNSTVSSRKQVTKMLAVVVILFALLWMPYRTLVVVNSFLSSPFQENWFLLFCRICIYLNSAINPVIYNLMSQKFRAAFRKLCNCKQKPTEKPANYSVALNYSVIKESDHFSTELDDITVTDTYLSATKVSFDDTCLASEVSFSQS
Chain of Thyrotropin receptor (Homo sapiens) (P16473 whole entry, looked up): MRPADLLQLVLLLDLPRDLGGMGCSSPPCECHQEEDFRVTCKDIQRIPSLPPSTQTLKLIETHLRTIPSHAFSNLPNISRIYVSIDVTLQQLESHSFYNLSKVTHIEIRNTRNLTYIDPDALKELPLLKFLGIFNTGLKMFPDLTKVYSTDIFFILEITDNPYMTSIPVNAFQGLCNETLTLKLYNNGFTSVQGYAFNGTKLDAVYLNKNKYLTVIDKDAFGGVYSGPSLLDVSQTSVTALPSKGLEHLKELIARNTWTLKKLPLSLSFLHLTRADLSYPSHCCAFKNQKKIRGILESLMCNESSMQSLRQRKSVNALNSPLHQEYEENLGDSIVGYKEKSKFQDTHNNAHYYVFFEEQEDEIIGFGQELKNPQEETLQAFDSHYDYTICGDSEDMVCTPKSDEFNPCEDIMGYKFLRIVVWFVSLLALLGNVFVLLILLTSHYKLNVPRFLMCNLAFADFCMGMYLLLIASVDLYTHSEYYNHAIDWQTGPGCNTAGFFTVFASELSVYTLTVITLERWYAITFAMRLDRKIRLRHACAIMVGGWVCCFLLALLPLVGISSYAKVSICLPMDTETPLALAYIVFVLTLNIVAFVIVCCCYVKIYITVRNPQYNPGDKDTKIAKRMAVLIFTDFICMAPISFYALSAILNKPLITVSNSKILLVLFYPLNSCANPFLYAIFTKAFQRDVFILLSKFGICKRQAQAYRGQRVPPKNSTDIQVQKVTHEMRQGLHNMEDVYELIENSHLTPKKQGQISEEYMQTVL
Chain of Progesterone receptor (Homo sapiens) (P06401 whole entry, looked up): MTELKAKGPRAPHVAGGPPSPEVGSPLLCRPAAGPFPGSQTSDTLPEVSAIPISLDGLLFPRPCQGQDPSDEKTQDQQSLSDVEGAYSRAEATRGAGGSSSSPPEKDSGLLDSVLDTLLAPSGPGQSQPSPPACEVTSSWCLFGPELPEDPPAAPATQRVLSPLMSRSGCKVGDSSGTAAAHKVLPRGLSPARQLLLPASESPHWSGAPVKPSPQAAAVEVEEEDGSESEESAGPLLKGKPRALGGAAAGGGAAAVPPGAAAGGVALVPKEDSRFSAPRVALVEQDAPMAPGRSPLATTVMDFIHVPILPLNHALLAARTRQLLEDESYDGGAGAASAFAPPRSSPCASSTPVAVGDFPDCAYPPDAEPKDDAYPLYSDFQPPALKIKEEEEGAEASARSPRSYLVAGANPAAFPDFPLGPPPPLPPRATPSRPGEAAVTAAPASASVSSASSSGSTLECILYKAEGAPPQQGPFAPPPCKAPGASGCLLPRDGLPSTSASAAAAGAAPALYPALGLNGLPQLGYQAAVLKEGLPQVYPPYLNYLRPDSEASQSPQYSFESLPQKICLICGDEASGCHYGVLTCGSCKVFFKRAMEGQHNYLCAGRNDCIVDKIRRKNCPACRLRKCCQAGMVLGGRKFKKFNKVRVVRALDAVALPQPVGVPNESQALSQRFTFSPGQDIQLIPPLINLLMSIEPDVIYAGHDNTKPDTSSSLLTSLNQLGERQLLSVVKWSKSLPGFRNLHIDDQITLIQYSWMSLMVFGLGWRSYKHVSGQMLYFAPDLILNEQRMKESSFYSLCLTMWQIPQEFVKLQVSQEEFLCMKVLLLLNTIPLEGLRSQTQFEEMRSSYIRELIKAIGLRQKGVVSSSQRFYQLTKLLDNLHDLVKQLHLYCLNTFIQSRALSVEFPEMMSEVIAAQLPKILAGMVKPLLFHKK
Chain of Androgen receptor (Homo sapiens) (P10275 whole entry, looked up): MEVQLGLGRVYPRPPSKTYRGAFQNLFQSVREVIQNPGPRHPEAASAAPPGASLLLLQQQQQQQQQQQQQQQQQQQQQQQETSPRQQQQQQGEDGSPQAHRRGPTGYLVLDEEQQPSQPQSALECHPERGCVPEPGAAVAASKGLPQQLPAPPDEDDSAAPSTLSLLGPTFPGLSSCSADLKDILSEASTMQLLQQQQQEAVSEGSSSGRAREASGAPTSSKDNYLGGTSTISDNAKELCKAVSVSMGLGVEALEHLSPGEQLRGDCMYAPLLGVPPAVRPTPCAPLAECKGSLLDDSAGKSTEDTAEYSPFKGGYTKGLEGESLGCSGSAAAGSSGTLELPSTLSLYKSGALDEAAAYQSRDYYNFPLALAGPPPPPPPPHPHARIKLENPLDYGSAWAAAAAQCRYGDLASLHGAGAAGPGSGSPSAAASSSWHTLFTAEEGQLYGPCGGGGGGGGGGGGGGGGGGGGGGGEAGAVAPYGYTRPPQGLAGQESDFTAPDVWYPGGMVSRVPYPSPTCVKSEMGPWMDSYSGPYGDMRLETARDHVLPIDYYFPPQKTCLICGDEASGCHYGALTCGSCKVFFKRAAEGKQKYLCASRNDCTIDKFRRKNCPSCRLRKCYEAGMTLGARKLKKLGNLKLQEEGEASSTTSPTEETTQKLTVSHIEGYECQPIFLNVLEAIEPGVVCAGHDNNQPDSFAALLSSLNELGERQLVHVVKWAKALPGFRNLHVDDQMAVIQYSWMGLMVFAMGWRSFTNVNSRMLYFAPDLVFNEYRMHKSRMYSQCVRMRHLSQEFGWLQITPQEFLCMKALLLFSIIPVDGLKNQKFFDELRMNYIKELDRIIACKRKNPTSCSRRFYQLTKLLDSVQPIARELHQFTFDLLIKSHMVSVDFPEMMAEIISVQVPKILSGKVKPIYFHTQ

C1C2OC2C2C1C1CC2C2OC12 (stereo not drawn)
inactive: Potency [1] | Potency [2] | Potency [3] | Potency [4] | outcome [5] | Potency [6] | Potency [7] | Potency [8] | Potency [9] | outcome [10] | outcome [11] | outcome [12] | outcome [13] | outcome [14]

CC/C=C\CCCCO
inactive: Potency [1] | Potency [2] | Potency [3] | Potency [4] | Potency [15] | outcome [5] | Potency [6] | Potency [7] | Potency [8] | Potency [9] | outcome [10] | outcome [11] | outcome [12] | outcome [13] | outcome [14]

CC(C)=CC(=O)O
inactive: Potency [1] | Potency [2] | Potency [3] | Potency [4] | Potency [15] | outcome [16] | outcome [5] | Potency [6] | Potency [7] | Potency [8] | Potency [9] | outcome [10] | outcome [12] | outcome [13] | outcome [14]

CCOC(=O)[C@H](CCc1ccccc1)N[C@@H](C)C(=O)N1CCC[C@H]1C(=O)O
inactive: Potency [1] | Potency [2] | Potency [4] | outcome [16] | Potency [17] | outcome [5] | Potency [8] | Potency [9] | outcome [10] | outcome [11] | outcome [12] | outcome [13] | outcome [14]

NS(=O)(=O)c1cc2c(cc1C(F)(F)F)NC(Cc1ccccc1)NS2(=O)=O (stereo not drawn)
inactive: Potency [18] | Potency [2] | Potency [3] | Potency [19] | Potency [4] | outcome [16] | Potency [17] | outcome [5] | Potency [6] | Potency [7] | Potency [8] | Potency [9] | outcome [10] | outcome [11] | outcome [12] | outcome [13] | outcome [14]

NC(=O)Nc1nc2ccccc2[nH]1
inactive: outcome [20] | Potency [18] | Potency [2] | Potency [3] | Potency [4] | Potency [15] | outcome [5] | Potency [6] | Potency [7] | Potency [8] | Potency [9] | outcome [10] | outcome [11] | outcome [12]

O=S(=O)(c1cccc2cnccc12)N1CCCNCC1
inactive: outcome [20] | Potency [18] | Potency [2] | Potency [4] | outcome [16] | Potency [17] | outcome [5] | Potency [6] | Potency [8] | Potency [9] | outcome [10] | outcome [11] | outcome [12] | outcome [13] | outcome [14]

Cn1ccc2cc3c(cc21)CCN3C(=O)Nc1cccnc1
inactive: activity change, negative = inhibition [1] 1.03% [at 19 µM] | activity change, negative = cytotoxicity [2] 2.26% [at 19 µM] | activity change, negative = cytotoxicity [4] -14.8% [at 19 µM] | activation [15] 12% [at 19 µM] | cAMP activity change [16] -0.339% [at 18.9 µM] | activity change, negative = cytotoxicity [5] -5.2% [at 19 µM] | activation [6] 1.39% [at 19 µM] | activity change, negative = inhibition [7] -0.261% [at 18.9 µM] | activity change, negative = cytotoxicity [8] -18% [at 18.9 µM] | activity change, negative = cytotoxicity [9] 0.965% [at 19 µM] | viability change, negative = cytotoxic [10] 10.7% [at 15.8 µM] | activity change, negative = cytotoxicity [11] -1.62% [at 15.8 µM] | activation [12] 2.76% [at 15.8 µM] | activity, negative = inhibition [13] -16.1% [at 10.5 µM] | activation [14] -0.003% [at 11.8 µM]
